# Screening results deposited in PubChem by National Center for Advancing Translational Sciences (NCATS).
# Sampled rows, rich in hits. Any-hit rate of the full collection: about 4.2%.
# VDR inhibitor: blocks the human vitamin D receptor | P11473 | VDR-SRC2-3 peptide fluorescence polarization, 2 h | Potency, µM, for the others: max response, negative = inhibition, most hits filed as inhibitors | 400,000 compounds, 0.93% hits; also: potency is read from the fitted curve at half-maximal effect; % is scaled to controls: 0 for no effect and ±100 for the full control effect
# Target sequence (P11473 whole entry, looked up): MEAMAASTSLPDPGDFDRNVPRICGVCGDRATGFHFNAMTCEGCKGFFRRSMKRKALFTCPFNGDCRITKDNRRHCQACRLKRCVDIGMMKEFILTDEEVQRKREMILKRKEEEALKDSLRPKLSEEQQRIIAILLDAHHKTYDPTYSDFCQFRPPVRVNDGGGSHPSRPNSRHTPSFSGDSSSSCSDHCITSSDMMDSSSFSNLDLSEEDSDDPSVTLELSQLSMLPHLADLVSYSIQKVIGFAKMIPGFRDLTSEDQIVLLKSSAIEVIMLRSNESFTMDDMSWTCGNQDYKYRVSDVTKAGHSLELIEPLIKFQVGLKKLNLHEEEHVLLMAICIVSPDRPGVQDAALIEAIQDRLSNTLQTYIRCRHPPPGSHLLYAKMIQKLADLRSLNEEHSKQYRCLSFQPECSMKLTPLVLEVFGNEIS
#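 Two reagent solutions held at 4 deg C in the dark were dispensed, compounds pinned at 23 nl, and the mixture incubated 2 h at room temperature. Read-out: fluorescence polarization of VDR–SRC2-3 peptide binding.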
# Sfp inh: inhibitors of Bacillus subtilis Sfp phosphopantetheinyl transferase | Potency, µM, for inactives: largest response in the series, negative = inhibition, most hits filed as inhibitors | 310,000 compounds, 3.5% hits | Q9F4F7 | Biochemical Sfp PPTase activity, qHTS;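 also: the enzyme is Sfp with the accession as filed and its product quenches rhodamine fluorescence; potency is read from the fitted curve at half-maximal effect; 0% = enzyme reaction without inhibitor and -100% = no enzyme wells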
#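 After 15 min at room temperature with compound, 15 nM Sfp received 5 uM rhodamine-CoA plus 12.5 uM BHQ-2-ybbR (50 mM Hepes pH 7.6, 10 mM MgCl2). Rate came from the fluorescence difference over 30 min, ex 525/em 598 nm.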
# PLK1 PBD inh: inhibitors of human PLK1 polo-box domain binding; 360,000 compounds, 2.8% hits; Plk1 PBD binding of FITC phosphopeptide, fluorescence polarization; Potency, µM, without a hit: max response, negative = inhibition, usual class: inhibitors; also: potency is read from the fitted curve at half-maximal effect; series mostly up to about 57 µM; % is scaled to controls: 0 for no effect and ±100 for the full control effect; nearly all actives have a fitted effect of over 65% in size
# ALOX12 inh: ALOX12 (human) lipoxygenase inhibition; purified 12hLO, xylenol orange hydroperoxide absorbance; Potency, µM (doses to about 108 µM), inactives show top-dose activity change, negative = inhibition, usual class: inhibitors; 580,000 compounds, 1.1% hits; AID 1671190; also: potency is read from the fitted curve at half-maximal effect; % is scaled to controls: 0 for no effect and ±100 for the full control effect
#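 Purified human 12hLO (150 nM final) in 25 mM Hepes, 0.01% Triton X-100, pH 7.0 was preincubated 15 min at room temperature with compound. Then 40 uM arachidonic acid was added, 30 min. Hydroperoxide was read by Fe-XO absorbance ratio 573/405 nm.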
# USP1 UbRho: blocks human USP1/UAF1 cleavage of Ub-Rhodamine. shares compounds with VDR inhibitor. Ub-Rhodamine cleavage, fluorescence kinetic read. Potency, µM (highest dose often 56.8 µM), inactives show at the highest dose activity change, negative = inhibition, hits mostly inhibitors. 50 compounds, 50% hits. AID 540327
# VDR inh confirm: confirmation of human vitamin D receptor inhibitors; shares compounds with VDR inhibitor; VDR-coactivator inhibition assay, qHTS confirmation; Potency, µM, most hits filed as inhibitors; 840 compounds, 89% hits; AID 602199; also: potency is read from the fitted curve at half-maximal effect
# VDR FP: blocks human VDR-coactivator binding in fluorescein assay; shares compounds with VDR inhibitor; VDR-coactivator binding, fluorescein fluorescence polarization; Potency, µM (titrated, usually from 57.1 µM), without a hit: at the top dose activity change, negative = inhibition, hits mostly inhibitors; 840 compounds, 48% hits; also: potency is read from the fitted curve at half-maximal effect
# VDR bla: confirmation of human vitamin D receptor inhibitors in reporter cells. shares compounds with VDR inhibitor. VDR beta-lactamase reporter cells, FRET ratio; cells co-treated with VDR agonist LG190178. Potency, µM (doses to about 46.1 µM), for the others: at the highest dose activity change, negative = inhibition, hits mostly inhibitors. 840 compounds, 23% hits; also: potency is read from the fitted curve at half-maximal effect; % is scaled to controls: 0 for no effect and ±100 for the full control effect
# VDR viability: cell toxicity, VDR inhibitor hit counter-screen | shares compounds with VDR inhibitor | cytotoxicity counter-screen, cell viability, qHTS | Potency, µM (top dose mostly 48.3 µM), for inactives: top-dose activity change, negative = cytotoxicity, usual class: cytotoxic | 840 compounds, 18% hits | AID 602204;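 also: potency is read from the fitted curve at half-maximal effect; plate controls were DMSO for no effect and high-concentration cycloheximide for full effect; nearly all actives have a fitted effect of over 75% in size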
# Starred values were filed as active, the others as inactive; ? = inconclusive; . = no result shown; [ ] = remark or other dose. Calls follow the shape of the dose curve; as a rule, active = well fitted curve in the direction sought with a large enough effect; inconclusive = small, poorly fitted or top-dose-only effect, or another doubt; inactive = no such curve, though single readings can be large; an effect the other way counts as inactive or inconclusive.
SMILES,VDR inhibitor,Sfp inh,PLK1 PBD inh,ALOX12 inh,VDR inh confirm,VDR FP,VDR bla,VDR viability,others
C=CCn1c(Sc2ncc([N+](=O)[O-])s2)n[nH]c1=O,28.2µM*,10µM*,1.19µM*,?,15*,?,25.9µM*,?,
COc1ccc(/C=C2\N=C(C)OC2=O)cc1[N+](=O)[O-],79.4µM*,10.8%,?,0.0%,10.6*,?,29.1%,14.6%,
O=C1Nc2ccc(I)cc2/C1=C/c1cc(Br)c(O)c(Br)c1,25.1µM*,?,.,?,.,.,.,.,USP1 UbRho=74.4µM*
C=CCNC(=O)CCCOc1ccc(C)cc1,8.2%,11.6%,?,0.0%,.,.,.,.,
O=C(/C=C/c1ccnc2ccccc12)c1cccs1,?,-18.2%,?,-13.4%,11.2*,17.8µM*,?,?,
COc1ccc(Br)cc1C1NC(c2ccc3c(c2)OCO3)=CC(c2cc(Cl)ccc2O)N1 (stereo not given),50.1µM*,.,.,.,?,?,?,-19.4%,
CC(O)c1cc2n(n1)CCN(C(=O)Cc1cc3c(cc1Cl)OCCO3)C2 (stereo not given),.,.,.,31.2%,.,.,.,.,
COC1=C(OC)C(=O)c2ccccc2C1=O,35.5µM*,.,.,-6.3%,.,.,.,.,USP1 UbRho=29.6µM*
COc1ccc(C(=O)Nc2ccc3oc(-c4ccncc4)nc3c2)cc1,.,.,.,-25.7%,.,.,.,.,
O=C(NNc1cc(Br)c(O)c(Br)c1)c1ccccc1,79.4µM*,-55.6%,-20.9%,?,?,?,-4.1%,0.6%,
CSc1ccc(C(=O)C2CCCN(C(=O)Cc3nonc3C)C2)cc1 (stereo not given),-5.5%,1.6%,-12.1%,-15.6%,.,.,.,.,
Cc1ccccc1N1C(=O)c2sc3nc4c(c(=O)n3c2C1=O)CCC4,?,22.4µM*,8.44µM*,.,20*,25.1µM*,?,0.4%,
COc1ccc(N2C(=O)CC(Sc3nc(C)c4cc(OC)ccc4n3)C2=O)cc1 (stereo not given),.,.,.,-5.8%,.,.,.,.,
Cc1cc(Cl)ccc1OCc1nc(-c2ccc(-n3cccc3)cc2)no1,-5.2%,.,.,-3.0%,.,.,.,.,
CC1=NN(c2cccc(C(=O)O)c2)C(=O)/C1=C\C=C/c1ccccc1,?,50.1µM*,5.32µM*,?,3.16*,3.16µM*,8.2µM*,?,
COc1ccccc1CC1(C)NC(=O)N(CC(=O)N2CCc3ccccc3C2)C1=O (stereo not given),-10.7%,5.3%,0.7%,-6.1%,.,.,.,.,
CCOc1cc2[nH]c(=S)n(CC3CCCO3)c(=O)c2cc1OCC (stereo not given),-3.6%,-3.6%,-6.5%,-10.3%,.,.,.,.,
N#CC1=C(N)SC(N)=C(C#N)C1c1ccc(C(F)(F)F)cc1,.,-79.6%,.,.,.,.,.,.,
COCC(=O)N1CCC2(CCCN(C(=O)Nc3ccccc3)C2)CC1,-1.6%,24.6%,.,-0.6%[57.4 µM],.,.,.,.,
Cc1sc(C(C2C(=O)CC(C)(C)CC2=O)C2C(=O)CC(C)(C)CC2=O)cc1[N+](=O)[O-],?,6.31µM*,4.74µM*,?,6.31*,3.98µM*,1.1%,2.0%,
Nc1cccc2c1C(=O)N(C(=O)/C=C/c1ccc(F)cc1)C2=O,28.2µM*,-21.4%,?,-17.7%,9.47*,10µM*,-1.2%,30.2%,
CC(=NNC(=O)c1cc(C)nc2ccccc12)c1ccc(N2CCOCC2)cc1,-7.6%,.,-4.3%,-3.0%,.,.,.,.,
c1ccc(CCc2nn3c(Cc4ccccc4)nnc3s2)cc1,79.4µM*,22.4µM*,10.6µM*,?,28.2*,25.1µM*,-4.7%,?,
COc1ccc(/C=C2/C(=O)N(c3ccccc3)N=C2C)cc1Br,50.1µM*,50.1µM*,2.12µM*,?,9.47*,?,20.2%,4.4%,
